Assay outcomes deposited in PubChem by National Center for Advancing Translational Sciences (NCATS).
Only some compounds are listed: those with a hit (about 19% of all), similar ones and a draw of the others.
Shiga inhibitor = Shiga toxin inhibition. Vero cells, Shiga toxin protein synthesis inhibition reporter. inhibition, % at 38.7 µM. actives 9.2% (n = 290,000); in the data active = inhibition mostly above about 28%, no sharp cut-off; inactive = mostly below about 43%; note: 0% is about no effect
AMA1-RON2 inh = inhibitors of Plasmodium falciparum AMA1-RON2 interaction. AID 720542. actives 0.2% (n = 360,000). Potency, µM (series often up to 58.2 µM), for inactives: top-dose activity change, negative = inhibition, usual class: inhibitors. AlphaScreen AMA1-biotinylated RON2 peptide binding;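 note: potency is the fitted concentration of half-maximal effect; 0% = vehicle wells and -100% = peptide control; nearly all actives have a fitted effect of over 45% in size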
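AMA1 (3D7) with his tag at 25 nM final met compounds first, then biotinylated RON2 peptide at 25 nM; detection used donor plus acceptor beads, 10 µg/mL apiece, read by AlphaScreen after 30 min at room temperature.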
Pf growth 48h = P. falciparum growth inhibition at 48 hours (one generation); P. falciparum luciferase growth in erythrocytes, 48 h; Potency, µM (series often up to 28.7 µM), for the others: at the top dose activity change, negative = inhibition, actives largely listed as inhibitors; actives 5.9% (n = 310,000); note: potency is the fitted concentration of half-maximal effect; % is set by controls: 0 for no effect and ±100 for the full control effect
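Compounds are pin-transferred into medium, infected erythrocytes (2% hematocrit, 0.1% parasitemia final) are added, and plates sit one parasite generation at 37 C in 5% CO2. Detection reagent is then added and luminescence measured.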
SARS PLpro yeast = SARS-CoV PLP inhibition in yeast; S. cerevisiae expressing SARS-CoV PLpro, growth rescue; Potency, µM (highest dose often 32.9 µM), for the others: at the top dose activity, positive = growth rescue, hits mostly activators; actives 0.19% (n = 330,000); AID 485353; calls by dose curve; note: potency is the fitted concentration of half-maximal effect; 0% is about no effect; nearly all actives have a fitted effect of over 55% in size
Cycloheximide cs = counter-screen for Shiga toxin inhibitors: cycloheximide protein synthesis inhibition | cell reporter, cycloheximide protein synthesis inhibition counterscreen | max response, % | actives 12% (n = 300,000); in the data active = max response mostly above about 13%, no sharp cut-off; inactive = mostly below about 14%; note: read at 38.3 µM for the half of the compounds with a filed dose; 0% is about no effect
Pf growth 96h = P. falciparum growth inhibition at 96 hours; actives 6.9% (n = 320,000); Potency, µM (series often up to 28.7 µM), for the others: top-dose activity change, negative = inhibition, hits mostly inhibitors; AID 504834; P. falciparum luciferase reporter growth, 96 h; note: potency is the fitted concentration of half-maximal effect; % is set by controls: 0 for no effect and ±100 for the full control effect
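Delayed-death screen, second-generation endpoint: infected erythrocytes, 2% hematocrit, 0.05% parasitemia final; 96 hours at 37 C, 5% CO2; luciferase detection reagent; luminescence decrease equals reduced growth.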
An asterisk follows results filed as active; ? = inconclusive; . = no result given; [ ] = dose if it differs, or a comment. Unless noted, calls come from the whole dose curve; as a rule, active = well fitted curve in the direction sought with a large enough effect; inconclusive = small, poorly fitted or top-dose-only effect, or another doubt; inactive = no such curve, though single readings can be large; an effect the other way counts as inactive or inconclusive.

SMILES | Shiga inhibitor | AMA1-RON2 inh | Pf growth 48h | SARS PLpro yeast | Cycloheximide cs | Pf growth 96h
CCc1ccc(NC(=O)CCn2ccnc2C)cc1 | -11 | 0% | . | 5% | 7 | ?
Cc1cc(NC(=S)N(CCCN2CCN(C)CC2)Cc2ccco2)ccc1Cl | 20 | -7% | ? | 0% | -1 | 6%
Cc1ccc(C2=CC(=O)C[C@H](c3ccc(Cl)cc3)C2)cc1 | . | 4% | -8% | -2% | . | 0%
O=C1c2ccccc2C(Nc2ccc(-c3nc4ccccc4[nH]3)cc2)N1Cc1ccco1 (stereo not drawn) | 89* | 6% | ? | -6% | 17* | 19%
CC1=Nc2ccccc2/C1=C/c1c(O)[nH]c(=O)[nH]c1=O | -4 | -17% | 3% | 11% | 0 | 2.1µM*
N/C(=N\OC(=O)CSc1ccccc1)c1ccncc1 | 79* | 1% | 80% | ? | 47* | ?
S=C(Nc1ccc(-c2nc3ccccc3[nH]2)cc1)Nc1cccnc1 | 66* | 31% | ? | -8% | 61* | -55%
O=c1c2c3c(sc2n(CCN2CCCC2)c(=O)n1Cc1ccco1)CCCCC3 | -21 | -17% | ? | 2% | 5 | 4%
CC[n+]1ccc2cc(OC)c(OC)cc2c1Cc1ccc(OC)c(OC)c1 | 20 | 15% | 1.2µM* | 3% | -2 | ?
CC(C)c1ccc(-c2nnc(N)s2)cc1 | 54* | 0% | 157% | -32% | 66* | 44%
CCN(CC)C(=O)C1CCCN(Cc2ccc3ccccc3c2)C1 (stereo not drawn) | -5 | -2% | 9% | 9% | -2 | 13µM*
O=C(NCCc1cccs1)C1CC(c2ccc([N+](=O)[O-])cc2)=NO1 (stereo not drawn) | 77* | 51% | 41% | 1% | 59* | 12%
O=C(N/N=C/c1ccc(Cl)cc1)c1sccc1OCc1ccc(F)cc1 | -2 | 40µM* | ? | 2% | 27* | 9.3µM*
CCC(C(=O)NCc1ccco1)N(C(=O)CNS(=O)(=O)c1ccccc1)c1ccc(OC)cc1 (stereo not drawn) | 7 | 1% | . | -1% | 4 | ?
COc1cccc(-n2c(SCC(=O)O)nnc2-c2cccnc2)c1 | -5 | 0% | 16% | 1% | -1 | ?
O=C(CCc1ccccc1)NNC(=O)c1ccc(F)cc1 | -3 | 8% | ? | -1% | -4 | 22%
CC(C)Cc1cc(C(=O)N2N=C(C(F)F)CC2(O)C(F)F)c2ccccc2n1 (stereo not drawn) | -5 | 5% | 13µM* | -6% | -2 | 6.6µM*
CCOC(=O)C1CCCN(C(=O)c2ccc(Cl)c(S(=O)(=O)N3CCc4ccccc43)c2)C1 (stereo not drawn) | . | 7% | . | . | . | .
Fc1ccc(-c2csc(-c3ccncc3)n2)cc1 | 49* | -2% | -3% | 1% | 31* | -13%
COc1ccc(NC(=O)Nc2nnc(C(C)(C)C)s2)cc1 | 49* | 9% | 60% | 0% | 23* | 104%
CN1CCC[C@H]1c1cccnc1 | . | -12% | 5% | . | . | 37%
CCCNC(=O)c1onc(CSc2ccc(Cl)cc2)c1C(=O)NC(C)C | . | 28% | 12µM* | 3% | . | 4.7µM*
CCOC(=O)N=Nc1c2ccccc2c2nc3no[nH]c3nc12 | 27 | 7% | 1µM* | -33% | 5 | 19%
CC(=O)Nc1cc[n+](CC(=O)c2ccc(Cl)cc2)cc1 | -8 | -1% | ? | 1% | 0 | 9.3µM*
COc1cccc(OCC(=O)O/N=C(\N)c2ccncc2)c1 | 59* | 15% | 90% | -3% | 28* | ?
SMILES | Shiga inhibitor | AMA1-RON2 inh | Pf growth 48h | SARS PLpro yeast | Cycloheximide cs | Pf growth 96h
CC(C)NC(=O)c1cccc(NC(=O)CC2SC(N3CCCCC3)=NC2=O)c1 (stereo not drawn) | . | 10% | ? | 0% | . | -4%
CCS(=O)(=O)c1nc2ccccc2n1CC(=O)N1CCCCC1 | -2 | 13% | -9% | 9% | 10 | 10µM*
CC(C)OCCCNC(=S)NNC(=O)C(c1ccccc1)c1ccccc1 | -19 | 9% | -10% | 0% | -2 | ?
C=CCNC(=O)c1sc(=S)n(-c2ccc(C(=O)OCC)cc2)c1N | -6 | -6% | 11% | -15% | -3 | 2.9µM*
COC(=O)[C@H](CCSC)NC(=O)N1CCN(c2cccc(C(F)(F)F)c2)CC1 | 7 | 4% | 4% | 2% | -2 | .
COc1ccc(-c2nc3oc4cc(OC)ccc4c(=O)c3c(=O)n2Cc2ccco2)cc1 | -4 | -4% | ? | -41% | -2 | -3%[5.75 µM]
O[C@H]1C[C@H](c2ccc(Cl)cc2)N(CC2CCCCC2)C[C@@H]1n1cc(-c2ccc(F)cc2)nn1 | . | -5% | . | . | . | .
COc1ccc(-c2cc(C(=O)Nc3cccnc3)no2)cc1OC | 60* | -11% | 83% | -3% | 32* | 31%
O=C(Nc1c2c(nn1-c1ccc(F)cc1)CSC2)c1ccc(S(=O)(=O)N2CCOCC2)cc1 | -10 | 3% | ? | 2% | 1 | 7%
OCC1CSC(=S)N1Cc1ccccc1 (stereo not drawn) | . | 2% | . | . | . | .
CCOc1ccc(C(=O)C[n+]2ccc(C(=O)NCCO)cc2)cc1 | 0 | 15% | 14% | 4% | 7 | -25%
O=C(CNS(=O)(=O)c1ccc(F)cc1)N1CCCC1 | . | -4% | . | . | . | .
Cc1cc(C)n(-c2nc3ccccc3nc2N2CCN(S(=O)(=O)c3ccc4ccccc4c3)CC2)n1 | -12 | 4% | . | -3% | -1 | 5.2µM*
Cc1ccc[n+](CC(=O)c2ccc(Cl)cc2)c1 | 35 | -23% | 4% | 5% | 6 | 0.83µM*
CC1=C(C(=O)N(C(C)C)C(C)C)CC(CC(=O)NCCc2ccccn2)C(=O)N1Cc1ccc(F)cc1 (stereo not drawn) | . | 16% | . | . | . | .
COc1ccc(C(=O)N/N=C\c2ccoc2)cc1 | 28 | 136% | 6% | -7% | 24 | 4.7µM*
O=C(CSc1nc2ccccc2n1CC(=O)N1CCCC1)N1CCN(C(=O)c2ccco2)CC1 | 9 | 11% | -16% | -4% | -2 | 6.6µM*
COc1ccccc1-c1cn[nH]c1-c1ccc(OCc2ccccc2F)cc1O | -4 | 55% | 7.4µM* | -5% | -2 | 3.7µM*
O=C1CCC(C(=O)N2CCCCO2)CN1CCc1ccc(Cl)cc1 (stereo not drawn) | 20 | -10% | 5% | 2% | 20* | -19%
O=C(/C=C/c1ccc(F)cc1)N1CC[C@@]2(O)CCCC[C@H]2C1 | 3 | 0% | -12% | -5% | -4 | ?
Cc1ccc(NCC(=O)N/N=C/c2ccc(-c3cccc(C(F)(F)F)c3)o2)cc1 | -7 | 21% | 4% | 5% | -2 | -18%
